Laboratory results from PubChem BioAssay AID1159580 (chemical genetic matrix, 2015).
“And” between values parts separate entries of the source, which are not always exact repeats. Equal entries are not always repeated. In all, about 5,500 compounds went through this assay and about 2,000 (36%) were called active. Roughly 18% stayed inconclusive and do not appear here. Rule as the data show it: active = normalized growth mostly below about 0.91 (no sharp cut-off); inconclusive = no clear call, values can overlap the other calls; inactive = mostly above about 0.92. This is one part of the list.

Experiment: chemical genetic growth profiling, strain panel (AID 1159580);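 also: tested at 20 µM; growth read once vehicle control cultures reached saturation at 30 °C; 1 = growth at the plate median or of vehicle wells; lower values mean less growth of the strain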
Details: S. cerevisiae deletion strains, growth OD

Measured: normalized growth

CCn1cc(C(=O)O)c(=O)c2cc3c(cc21)OCO3
inactive: locus YAL013W, strain DEP1, active compounds read low 1.01 | locus YAL021C, strain ccr4, active compounds read low 0.967 | locus YAL026C, strain drs2, active compounds read low 0.982 | locus YAL030W, strain snc1, active compounds read low 0.977 | locus YAL040C, strain CLN3, active compounds read low 0.97 | locus YBL061C, strain skt5, active compounds read low 0.977 | locus YBR009C, strain hhf1, active compounds read low 0.977 | locus YBR021W, strain FUR4, active compounds read low 1.01 | locus YBR023C, strain chs3, active compounds read low 0.957 | locus YBR171W, strain sec66, active compounds read low 0.962 | locus YBR229C, strain ROT2, active compounds read low 1.01 | locus YBR231C, strain swc5, active compounds read low 0.979 | locus YBR279W, strain paf1, active compounds read low 0.977 | locus YCL011C, strain gbp2, active compounds read low 0.974 | locus YCL016C, strain dcc1, active compounds read low 0.988 | locus YCL029C, strain bik1, active compounds read low 0.997 | locus YCL061C, strain MRC1 (second series), active compounds read low 0.991 | locus YCL061C, strain MRC1, active compounds read low 0.971 | locus YCL069W, strain vba3, active compounds read low 0.98 | locus YCR088W, strain abp1, active compounds read low 0.981 | locus YDL005C, strain med2, active compounds read low 0.971 | locus YDL035C, strain GPR1, active compounds read low 1.02 | locus YDL040C, strain nat1, active compounds read low 0.985 | locus YDL074C, strain BRE1, active compounds read low 1.06 | locus YDL101C, strain DUN1, active compounds read low 1.02 | locus YDL134C, strain PPH21, active compounds read low 1 | locus YDL185W, strain tfp1, active compounds read low 0.999 | locus YDL192W, strain arf1, active compounds read low 0.99 | locus YDR001C, strain nth1, active compounds read low 0.979 | locus YDR069C, strain doa4, active compounds read low 0.989 | locus YDR101C, strain arx1, active compounds read low 0.993 | locus YDR137W, strain rgp1, active compounds read low 0.857 | locus YDR150W, strain NUM1, active compounds read low 0.99 | locus YDR159W, strain sac3, active compounds read low 0.996 | locus YDR162C, strain NBP2, active compounds read low 1.01 | locus YDR195W, strain ref2 0.983 | locus YDR297W, strain sur2, active compounds read low 0.98 | locus YDR318W, strain mcm21, active compounds read low 1 | locus YDR334W, strain swr1, active compounds read low 0.955 | locus YDR335W, strain msn5, active compounds read low 0.984 | locus YDR363W, strain ESC2, active compounds read low 0.973 | locus YDR388W, active compounds read low 0.99 | locus YDR392W, strain spt3, active compounds read low 0.914 | locus YDR502C, strain sam2, active compounds read low 1.01 | locus YEL003W, strain gim4, active compounds read low 1 | locus YEL037C, strain rad23, active compounds read low 0.975 | locus YEL061C, strain CIN8 (second series), active compounds read low 0.98 | locus YEL061C, strain CIN8, active compounds read low 1.01 | locus YER002W, strain NOP16, active compounds read low 0.967 | locus YER015W, strain faa2, active compounds read low 0.983 | locus YER016W, strain bim1, active compounds read low 0.993 | locus YER110C, active compounds read low 0.991 | locus YER111C, strain swi4, active compounds read low 0.972 | locus YER155C, strain BEM2 (second series), active compounds read low 0.979 | locus YER155C, strain BEM2, active compounds read low 1.01 | locus YER167W, strain BCK2, active compounds read low 1.01 | locus YFR010W, strain ubp6, active compounds read low 0.97 | locus YGL078C, strain dbp3, active compounds read low 0.99 | locus YGL086W, strain mad1, active compounds read low 1.01 | locus YGL167C, strain pmr1, active compounds read low 0.976 | locus YGL173C, strain kem1, active compounds read low 0.974 | locus YGL227W, strain vid30, active compounds read low 0.978 | locus YGL240W, strain doc1, active compounds read low 0.988 | locus YGL248W, strain PDE1, active compounds read low 1.02 | locus YGL253W, strain hxk2, active compounds read low 0.991 | locus YGR135W, strain pre9, active compounds read low 0.99 | locus YGR229C, strain SMI1, active compounds read low 1.02 | locus YGR252W, strain gcn5, active compounds read low 1 | locus YHR013C, strain ard1, active compounds read low 0.959 | locus YHR027C, strain rpn1, active compounds read low 0.971 | locus YHR030C, strain SLT2, active compounds read low 1.01 and 1.07 | locus YHR079C, strain IRE1 (second series), active compounds read low 0.992 | locus YHR079C, strain IRE1, active compounds read low 1.11 | locus YHR094C, strain hxt1, active compounds read low 0.987 | locus YHR129C, strain ARP1, active compounds read low 1.01 | locus YHR142W, strain chs7, active compounds read low 0.933 | locus YHR200W, strain rpn10, active compounds read low 1 | locus YIL066C, strain RNR3, active compounds read low 1.02 | locus YIL073C, strain SPO22, active compounds read low 0.987 | locus YIL125W, strain kgd1, active compounds read low 0.995 | locus YIR030C, strain dcg1, active compounds read low 0.999 | locus YJL092W, strain hpr5, active compounds read low 0.981 | locus YJL095W, strain BCK1 (second series), active compounds read low 0.983 | locus YJL095W, strain BCK1, active compounds read low 1.03 and 1.04 | locus YJL115W, strain asf1, active compounds read low 0.974 | locus YJL129C, strain trk1, active compounds read low 0.974 | locus YJL134W, strain LCB3, active compounds read low 1.01 | locus YJL154C, strain vps35, active compounds read low 0.969 | locus YJL164C, strain tpk1, active compounds read low 0.997 | locus YJL166W, strain qcr8, active compounds read low 0.969 | locus YJL168C, strain set2, active compounds read low 0.997 | locus YJL187C, strain SWE1 (second series), active compounds read low 1.03 | locus YJL187C, strain SWE1, active compounds read low 0.975 | locus YJR043C, strain POL32, active compounds read low 1.02
